ChEMBL document CHEMBL4513216, “Probing the Open Global Health Chemical Diversity Library for Multistage-Active Starting Points for Next-Generation Antimalarials” (ACS Infect Dis, 2020)
In all, about 69,000 compounds went through this assay and about 8,600 (12%) showed an effect of 50% or more. The sample as a whole holds a higher share of strong results than the screen did.

system: Plasmodium berghei; experiment: Screen against P. berghei liver stage (PbLuc), transformed with Luciferase, at 10uM; format: functional, HepG2; settings: tested at 10 uM

Structure (SMILES) | INHIBITION [%]
Cc1nn(C)c2c(NCc3ccncc3)nc(C3CC3)nc12 | -6.91
O=C(O)C(c1ccc(Cl)c(F)c1)N1CCN(Cc2ccccn2)CC1 (stereo not given) | 52.1
CO[C@@H]1CCN(Cc2nccs2)C[C@@H]1Cc1ccccc1 | 62.5
Cc1cc(C)nc(N2CCC(C(=O)Nc3ccc(C(C)C)cc3)CC2)n1 | 20.2
Fc1ccc(CN2CCCN(Cc3cscn3)CC2)cc1 | -12.5
O=C(NCC1CC1)c1n[nH]c2c1CNCC2 | -8.51
Cn1ccc(C(=O)N2CCOC3(COCCN(CC4CC4)C3)C2)n1 (stereo not given) | -25.1
CC(=O)N1CCC(N2CCN(Cc3ccc(C)o3)C(CCO)C2)CC1 (stereo not given) | 33.7
Cc1sc(Br)cc1S(=O)(=O)NCCCN | 8.08
Cn1ccnc1C1(O)CCN(C(=O)Cc2ccccc2)CC1 | 7.635
CN(Cc1ccccn1)C1CC2(CCN(Cc3cccnc3)CC2)C1 | 33
CCn1ncc2c1C(COC)CN(c1ncc(F)cn1)C2 (stereo not given) | -7.24
N[C@H]1CN(S(=O)(=O)c2ccccc2)C[C@@H]1C1CC1 | 58.3
CC(C)C(C)NC(=O)Nc1ccc(CS(C)(=O)=O)cc1 (stereo not given) | 3.16
CC(NCc1ccc(OCc2nccn2C)cc1)c1cccnc1 (stereo not given) | -63.6
CC(NC(=O)NCCCN(C)S(C)(=O)=O)c1ccc(C#N)cc1 (stereo not given) | 44.1
Cc1ccc(CC(=O)NC(C)C(=O)N2CCS(=O)(=O)CC2)cc1 (stereo not given) | -11.1
COc1ccc(-c2cc(C3CCOC3)c(C#N)c(N)n2)cn1 (stereo not given) | 6.69
CSc1ccc(-c2nc(CN3CCC(CN)C3)c(C)o2)cc1 (stereo not given) | -70.3
CCn1cnnc1C1CCN(C(=O)c2cnc(C)s2)CC1 | 27.6
COCCN1C(=O)C[C@H]2[C@H]1CCN2Cc1ccc(OC)cc1 | 16.5
NCC(=O)N1CCCCC1c1ccc(F)cc1 (stereo not given) | 74
COc1ccc(CN2CCN(C(=O)c3ccc(C)n3C)CC2)cc1 | 46.2
CC(C)CS(=O)(=O)CC(=O)NC(C)(C)c1cccc(F)c1 | 52.2
CCc1nnc(CNC(=O)CCC2CCCN(C)C2)s1 (stereo not given) | -57.5
CC(C)C(NC(=O)NCCNc1ncccn1)c1cccs1 (stereo not given) | -6.44
CCOc1cc(F)ccc1NC1CCN(CC(F)(F)F)C1=O (stereo not given) | -6.51
Cc1noc([C@H]2CC[C@@H]3[C@@H](CCN3c3ncccn3)O2)n1 | 51.4
CC(C)Oc1ncc(C(=O)N2CCC(CC(N)=O)CC2)cc1Cl | 16.9
Cc1ccsc1C(=O)N1CCc2ncc(Cn3cccn3)n2CC1 | 29.4
